From PubChem BioAssay
Sfp inh: Sfp phosphopantetheinyl transferase inhibition; Biochemical Sfp PPTase activity, qHTS; Potency, µM, inactives show largest response in the series, negative = inhibition, usual class: inhibitors; 310,000 tested, 3.5% active; AID 1490;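 further: the enzyme is Sfp with the accession as filed and its product quenches rhodamine fluorescence; 0% = enzyme reaction without inhibitor and -100% = no enzyme wells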
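Sfp 15 nM + cpd, 15 min RT; start w/ rhodamine-CoA 5 uM, BHQ-2-YbbR 12.5 uM (final); 50 mM Hepes pH 7.6, 10 mM MgCl2, 0.01% NP-40, 0.01% BSA; read 525/598 nm at 0 and 30 min.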
TrxR1 substrate: substrates of rat thioredoxin reductase 1. O89049. purified TrxR1 substrate turnover, NADPH consumption readout. Potency, µM (titrated, usually from 114 µM), for the others: at the highest dose activity change, negative = substrate turnover. 390,000 tested, 0.01% active. AID 588456; further: nearly all actives have a fitted effect of over 50% in size
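Rat TrxR1, dispensed at 90 nM, was prereduced with 400 uM NADPH (final) for 5 min at ~22 deg C, then incubated with compound 15 min before 400 uM selenite. A first-read NADPH fluorescence drop versus no-compound background flagged substrates.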
VDR inhibitor: vitamin D3 receptor (human) inhibition | VDR-SRC2-3 peptide fluorescence polarization, 2 h | Potency, µM, for inactives: max response, negative = inhibition, actives largely listed as inhibitors | 400,000 tested, 0.93% active | P11473
Target sequence (P11473 whole entry, looked up): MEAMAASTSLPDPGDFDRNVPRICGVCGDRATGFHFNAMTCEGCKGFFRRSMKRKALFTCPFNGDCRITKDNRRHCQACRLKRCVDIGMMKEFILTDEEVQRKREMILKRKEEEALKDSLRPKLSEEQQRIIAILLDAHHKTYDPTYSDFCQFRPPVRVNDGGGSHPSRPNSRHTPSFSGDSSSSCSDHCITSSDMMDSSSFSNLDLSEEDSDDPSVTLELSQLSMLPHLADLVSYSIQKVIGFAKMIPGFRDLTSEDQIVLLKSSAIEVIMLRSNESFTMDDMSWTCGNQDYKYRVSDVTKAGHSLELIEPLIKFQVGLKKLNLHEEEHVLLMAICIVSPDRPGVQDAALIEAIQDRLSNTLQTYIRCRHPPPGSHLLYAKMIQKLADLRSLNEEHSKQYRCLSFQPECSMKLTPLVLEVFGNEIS
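After 23 nl compound addition and a short centrifugation, plates sat for 2 hours at ambient temperature; polarization of fluorescence then indicated loss of VDR binding to peptide SRC2-3.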
rTrxR1 inhibitor: inhibitors of rat thioredoxin reductase 1; O89049; AID 588453; 390,000 tested, 1% active; Potency, µM (highest dose often 114 µM), without a hit: top-dose activity change, negative = inhibition, hits mostly inhibitors; recombinant rTrxR1, NADPH fluorescence consumption, selenite substrate; further: nearly all actives have a fitted effect of over 65% in size
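Rat TrxR1 (90 nM in the dispensed reagent) was pre-reduced with 400 uM NADPH for 5 min at room temperature, then incubated with compound for 15 min. After 400 uM selenite was added, NADPH fluorescence (Ex 340/Em 450 nm) was followed for 8 min.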
IDH1 R132H inh: inhibitors of human mutant IDH1 R132H; O75874; AID 602179; 390,000 tested, 0.093% active; IDH1-R132H enzyme, NADPH consumption, diaphorase/resazurin fluorescence; Potency, µM (titrated, usually from 76.6 µM), for the others: at the top dose activity change, negative = inhibition, usual class: inhibitors; further: nearly all actives have a fitted effect of over 65% in size
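IDH1-R132H (0.5 ug/mL) preincubated 30 min with compound, then NADPH (0.016 mM) and alpha-KG (2 mM) added; 80 min at RT, pH 7.5. Remaining NADPH coupled via diaphorase/resazurin to fluorescence (540/590 nm); concentration-response curves normalized to no-enzyme control.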
PLK1 PBD inh: inhibitors of human PLK1 polo-box domain binding | Plk1 PBD binding of FITC phosphopeptide, fluorescence polarization | Potency, µM, for the others: max response, negative = inhibition, actives largely listed as inhibitors | P53350 | 360,000 tested, 2.8% active; further: series mostly up to about 57 µM; nearly all actives have a fitted effect of over 65% in size
* hit, by the source's call; ? = inconclusive; · = not tested or not shown; ! = a repeat was not active; [ ] = dose if it differs, or a comment. A selection: hits, their analogues and other compounds. The true share with any hit is near 5.2%. The call rests on the fitted dose curve; in most records, active means well fitted curve in the direction sought with a large enough effect; inconclusive means small, poorly fitted or top-dose-only effect, or another doubt; inactive means no such curve, though single readings can be large; an effect the other way counts as inactive or inconclusive. Unless noted, on the % scale 0 is the no-effect control and ±100 the full control effect; potency means the concentration at half of the fitted maximal effect.

SMILES	Sfp inh	TrxR1 substrate	VDR inhibitor	rTrxR1 inhibitor	IDH1 R132H inh	PLK1 PBD inh
CCOC(=O)CCc1ccc(NC(=O)/C=C/c2ccc([N+](=O)[O-])o2)cc1	·	-7%[11.4 µM]	-13%	?	3%	-10%
Cc1cccc(CC(=O)NCC(=O)NCc2cc(=O)n(C)c(=O)n2C)c1	20%	-2%	?	6%	-1%	3µM*
O=C1CC(c2ccc(Cl)cc2)Sc2nc(-c3ccc(F)cc3)nn21 (configuration not stated)	·	-5%	-6%	-11%	-4%	·
Cc1ccc(NC(=O)NC(=O)CN2CCC(C(N)=O)CC2)c(C)c1	·	-3%	?	22%	-5%	-20%
COc1cc2c(cc1OC)C(COc1cc(C)cc(C)c1)N(C(=O)COc1ccccc1)CC2 (configuration not stated)	·	-4%[57.1 µM]	17%	8%[57.1 µM]	9%	·
COCCNC(=O)C1(C)Cc2c(-c3ccc(N(C)C)cc3)ccnc2O1 (configuration not stated)	·	·	·	·	·	0%
O=C(NCc1ccco1)c1cccc(NC(=O)c2ccco2)c1	1%	2%	-2%	50µM*	4%	-19%
N=C(N)SCc1nc2ccccn2c1Br	4%	-1%	-14%	10%	0%	-5%
CNc1ccc(/C=C2\C=Cc3ccccc32)cc1	·	-5%	·	-24%	·	·
CCOC(=O)C1(C)CCCN(C(=O)c2ccc(OC)cc2)C1 (configuration not stated)	·	·	·	·	·	-5%
Cc1cc(Cl)ccc1NC(=S)NC(C)(C)C	-2%	5%	-7%	-1%	1%	3%
CCSc1nc2c(c(=O)[nH]c(=O)n2C)n1CC(O)COc1ccc(Cl)cc1 (configuration not stated)	·	7%	-12%	6%	14%	·
O=C(NC1CCCC1)C(c1ccc(F)cc1)N(Cc1ccccc1Cl)C(=O)CCl (configuration not stated)	10%	-1%	-24%	32µM*	-7%	-9%
Nc1nnc(SCC(=O)Nc2ccccc2C(F)(F)F)s1	·	17%	-8%	35%	-10%	·
COc1ccc(NC(=O)Cn2nnc(C(=O)NCc3cccs3)c2N)c(OC)c1	-19%	-3%	-24%	11%	-3%	24µM*
COC(=O)c1ccccc1NC(=O)CCCOc1cc(=O)n(C)c2ccccc12	·	·	·	·	·	-8%
O=C(CC(Sc1ccc(Br)cc1)C(=O)O)c1ccc(F)cc1 (configuration not stated)	45µM*	2%	13µM*	28µM*	-1%	?
Cc1ccc(NC(=O)c2cccc(NC(=O)/C=C/c3ccco3)c2)cc1C	2%	-6%	13%	20µM*	1%	-9%
COc1cc(NC(=O)c2cc3sccc3n2C)cc(OC)c1	50µM*	0%[57.1 µM]	1%	3%	7%	-6%
Cc1ccc2nc(-c3cccc(-c4nc5ccc(C)cc5o4)n3)oc2c1	·	5%	50µM*	26%	·	·
NNc1nc2ccccc2c(=O)n1Cc1ccccc1	20µM*	38%	-16%	-20%	-11%	0%
COc1ccc(OC)c(C2=NS(=O)(=O)N(C)C(C(=O)NCc3cccs3)=C2)c1	2%	-15%	?	?	-4%	27µM*
Cc1cccc(-n2c(-c3ccccc3)cn3c4c(=O)[nH]c(=O)n(C)c4nc23)c1	·	9%	?	29%	6%	·
Cc1occc1-c1nnc(SCc2cc(=O)n3cc(Br)ccc3n2)n1C	-20%	1%	14%	?	1%	-8%
CCSc1nnc2c(n1)OC(C)(C)Nc1ccccc1-2	-3%	-8%	9%	8%	6%	4%
SMILES	Sfp inh	TrxR1 substrate	VDR inhibitor	rTrxR1 inhibitor	IDH1 R132H inh	PLK1 PBD inh
COc1cc2c(C#N)c(N3CCCC3)nc(N)c2c(N)n1	4µM*	16µM*!	28µM*!	-26%[57.1 µM]	-25%	-11%
Cc1ccc(C(=O)Nc2cc(-c3nc4ncccc4o3)ccc2C)c(C)c1	·	8%	0%	14%	-7%	·
CSc1ccc(/C=N/n2c(COc3ccccc3)n[nH]c2=S)cc1	-16%	3%	2%	11%	4%	34µM*
CC(=O)N1CC(C)Sc2ccc(S(=O)(=O)NCc3ccc(F)cc3)cc21 (configuration not stated)	4%	-2%	8%	11%	1%	-11%
Cc1nnc(SC2CC(=O)N(c3ccccc3)C2=O)s1 (configuration not stated)	35µM*	6%[57.1 µM]	15%	?	1%	?
CCc1ccc(CNC(=O)C2COc3ccc(OC)cc3C2)cc1 (configuration not stated)	·	-6%[57.1 µM]	-8%	-4%[57.1 µM]	-15%	·
CN1CCC/C1=C1/C(=O)N(c2ccccc2)N=C1NC(=O)Nc1cccc(Cl)c1	7%	-4%	?	-6%	4%	3.8µM*
CC(=O)O[C@@H]1C(CO[Si](C)(C)C(C)(C)C)=C(Br)C(=O)[C@@H]2O[C@]12C	50µM*	·	25µM*	·	·	·
COc1ccc(NC(=O)CCCn2c(=O)c3sccc3n(Cc3ccc(C)cc3)c2=O)cc1	-7%	4%	8%	7%	-3%	-2%
O=C(O)c1cnc2ccccc2n1	-18%	-7%	?	-6%	5%	27µM*
O=C(Nc1cc(N2CCOCC2)ncn1)c1ccc(F)cc1	19%	11%[57.1 µM]	-17%	13%[57.1 µM]	12%	-16%
CS(=O)(=O)C1=NSC2=NC(=O)/C(=C\c3cccn3-c3ccc(Cl)cc3)C(=N)N21	?	-6%	?	-20%	-4%	21µM*
Cc1cc(Cl)ccc1NC(=O)CCCn1nc(C)c2c(C)n(-c3ccccc3)nc2c1=O	·	9%	-8%	18%	-8%	·
O=C(CSc1nc2ncccc2o1)Nc1cccc(C(F)(F)F)c1	·	3%[57.1 µM]	0%	9%[57.1 µM]	-13%	·
O=C(O)c1ccccc1C(=O)Nc1ccccc1NC(=O)c1ccccc1C(=O)O	·	10%[57.1 µM]	11%	27%[57.1 µM]	12%	-4%
C=CCNC(=S)N/N=C(\C)c1cccnc1	16µM*	4%[57.1 µM]	-19%	15%[57.1 µM]	1%	-10%
CN(Cc1ccco1)c1cc(-c2ccccc2Cl)ncn1	-25%	·	45µM*	·	·	·
C=CCN([C@H](C(=O)OC)C(C)C)S(=O)(=O)CCNCc1ccccc1	·	-3%	-11%	10%	5%	-2%
CCCCN1C(=O)c2ccc(C(=O)NCc3ccco3)cc2C1=O	-4%	0%	1%	21%	7%	-4%
O=C(/C=C/c1cccc([N+](=O)[O-])c1)c1ccccc1	0%	·	20µM*	·	·	·
